A selection: hits, their analogues and other compounds. The true share with any hit is near 4.4%.
tim23-1 inh = growth inhibitors of tim23-1 mutant yeast. S. cerevisiae tim23-1 growth, BacTiter-Glo luminescence, 24 h. inhibition, % at 20 µM. 330,000 tested, 1.3% active. AID 463212;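 active means growth inhibition of the mutant yeast at or above 50%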;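 further: temperature-sensitive mutant grown at 25 °C; plate controls were DMSO-treated mutant yeast for no effect and medium wells lacking yeast for full effect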
SUMO Mot1 rescue = SUMOylation pathway inhibition by Mot1-301 growth rescue. S. cerevisiae Mot1-301 growth rescue, ATP luminescence, 38.5C; percent above DMSO median, 100 means doubled. growth rescue, % at 18.8 µM. 320,000 tested, 1% active;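 active means every valid replicate shows activation above 250% relative to neutral control wells; inactive means the rest, any valid replicate at or below 250%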;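 further: OY570 slx delta 5 strain wells were the positive control but not used for scaling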
tim10-1 inh = tim10-1 yeast growth inhibition. S. cerevisiae tim10-1 ts strain growth, BacTiter-Glo, 24 h. inhibition, % at 20 µM. 330,000 tested, 2.2% active;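 active means inhibition of at least 40%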;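 further: mutant grown at 25 °C; 0% = DMSO wells with yeast and 100% = wells holding no yeast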
TIM10 inh = TIM10 yeast growth inhibition; inhibition, % at 10 µM; AID 463195; 330,000 tested, 1.4% active; S. cerevisiae TIM10 strain growth, BacTiter-Glo luminescence, 24 h;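 active means inhibition of 40% or more at the single tested concentration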;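 further: wild-type TIM10 isogenic control strain grown at permissive 25 °C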
PfHsp90 set2 = inhibits growth of yeast expressing Plasmodium falciparum Hsp90. inhibition, % at 9.4 µM. S. cerevisiae expressing PfHsp90, BacTiter-Glo ATP, 48 h; yeast lacking PDR1 and PDR3 efflux regulators. 310,000 tested, 0.32% active;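 active means every replicate shows inhibition above about 80%, whatever the replicate mean, limit read from the data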;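 further: 0% = DMSO neutral controls and 100% = 20 µM radicicol positive controls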
tim10-1 confirm = confirmation of tim10-1 mutant yeast growth inhibitors. inhibition, % at 20 µM. S. cerevisiae tim10-1 ts strain growth, BacTiter-Glo, 24 h. AID 463213. 7,400 tested, 56% active. shares compounds with tim10-1 inh;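 active means inhibition of yeast growth at or above a set limit in either of two repeat tests at 20 µM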;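 further: tim10-1 mutant grown at permissive 25 °C to find synthetic lethal compounds; 0% = DMSO yeast wells and 100% = medium wells without yeast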
* hit, by the source's call; nt = no result shown.

SMILES	tim23-1 inh	SUMO Mot1 rescue	tim10-1 inh	TIM10 inh	PfHsp90 set2	tim10-1 confirm
COc1ccc(NC(=O)c2cccc(OS(=O)(=O)N(C)C)c2)cc1	-12	14	11	5	-18	nt
COc1ccc(/C=C2\SC(=O)N(CCNC(=O)Cc3coc4cc(OC)ccc34)C2=O)cc1	1	120	19	-5	10	nt
CCOc1cc(/C=C2\NC(=O)NC2=O)cc([N+](=O)[O-])c1O	11	-2	8	5	-14	nt
COc1ccc(OC)c(C(=O)NC(CC(N)=O)c2ccc(N3CCCCCC3)c([N+](=O)[O-])c2)c1 (centres undefined)	-5	-12	-12	-4	6	nt
Cc1ccc(S(=O)(=O)/C(C#N)=C/c2c[nH]c3ccccc23)cc1	35	-5	49*	30	-7	24
CN(C)CCCN1c2ccccc2CCc2ccc(Cl)cc21	22	130	53*	17	8	32*
COC(=O)c1ccc(C(=O)OC)c(NC(=O)C2CCCO2)c1 (centres undefined)	-15	-6	-61	-47	20	nt
Cc1cc(C)n2nc(SCc3c(F)cccc3Cl)nc2n1	42	-5	48*	26	-8	33*
COCCCNC(=O)c1ccccc1N(Cc1ccccc1)S(=O)(=O)c1ccccc1	27	-7	22	-5	-9	nt
CCOC(=O)C1CCCN1C(=O)C1(NC(C)=O)CCCC1 (centres undefined)	nt	nt	nt	nt	-5	nt
CCOc1ccc(-n2ccnc(SCC(=O)NCc3cccc(OC)c3)c2=O)cc1	20	-2	43*	10	nt	11
O=C(N/N=C/c1ccc(O)cc1)NC12CC3CC(CC(C3)C1)C2	41	-3	50*	32	8	35*
C=CCOCCN1C(=O)C2C(c3ccccc3)C=CC(c3ccccc3)C2C1=O (centres undefined)	41	-5	41*	25	10	24
O=C(NNC(=S)Nc1ccc(Br)cc1)c1ccccc1Br	33	-17	46*	36	-22	28
CN(c1ccc(OCC(=O)OCC(=O)Nc2ccc(OC(F)F)cc2)cc1)S(=O)(=O)c1cccs1	-2	4	0	-8	-8	nt
COc1cc(C)nc(NC(=O)NC(=O)c2ccc(C(F)(F)F)cc2)n1	11	-4	25	7	-7	nt
COc1cc(/C=C/c2nc3ccccc3s2)cc(OC)c1O	37	3	44*	32	nt	27
CCn1cc(C(=O)NCc2ccco2)c(=O)c2ccc(C)nc21	33	7	12	19	-1	nt
COC(=O)C1=C(C)N=C2SC(C#N)=C(N)N2C1c1ccc(OC)cc1 (centres undefined)	0	33	1	6	-13	nt
Cn1c(SCC(=O)NCC2COc3ccccc3O2)nnc1C(F)(F)F (centres undefined)	-7	-16	-8	-5	nt	nt
BrC(=C\c1ccccc1)/C=N/Nc1nc2ccccc2[nH]1	44	28	54*	36	31	32*
CC(=O)C1=C(C)OC(N)=C(C#N)C1c1cccc2ccccc12 (centres undefined)	41	-9	32	25	-17	nt
NNC(=O)c1cc(-c2ccc(N)cc2)nc2ccc(Br)cc12	12	-8	11	-19	nt	nt
CC(C)(C)c1ccc(C(=O)c2cn[nH]c2-c2ccccc2O)cc1	50	2	45*	24	-2	35*
COc1ccc(NC(=O)C2CCCCN2S(=O)(=O)c2ccc(F)cc2)c(OC)c1 (centres undefined)	31	-12	44*	34	3	29
SMILES	tim23-1 inh	SUMO Mot1 rescue	tim10-1 inh	TIM10 inh	PfHsp90 set2	tim10-1 confirm
CC1=CC(C)(C)N(C(=O)CCl)c2cc(C)ccc21	9	37	8	9	-5	nt
COc1ccc(C(=O)O)cc1S(=O)(=O)NCc1ccncc1	6	-4	11	2	31	nt
CC1CC(C(=O)Nc2ccccc2)C(=O)O1 (centres undefined)	-3	1	-12	3	-20	nt
Cc1ccc(S(=O)(=O)N2CCN(C(=O)COC(=O)CCOc3ccc(C(C)(C)C)cc3)CC2)cc1	33	6	49*	28	-1	26
S=C(Nc1ccc(Oc2ccccc2)cc1)NC1CCCCCC1	nt	-10	nt	nt	-61	nt
CSc1nc(N)nc(-c2cccs2)c1C#N	49	-8	48*	13	-28	36*
Cc1cc(NC(=S)N(CCN2CCOCC2)Cc2ccccc2F)ccc1Cl	25	-5	44*	32	19	16
CCCN1C(=O)/C(=N\OCC(=O)Nc2ccc(C(C)C)cc2)c2ccccc21	39	15	48*	14	3	38*
Cc1ccccc1C(=O)OCC(=O)N(C)c1ccccc1	37	-7	52*	16	-4	31*
COc1ccc(CC(=O)O/N=C(\N)Cc2ccc([N+](=O)[O-])cc2)cc1	29	-6	43*	28	-4	63*
COc1ccc(OC)c(NC(=O)c2ccc(NC3=NC4CS(=O)(=O)CC4S3)cc2)c1 (centres undefined)	2	-4	21	7	-5	nt
Cc1ccc(-c2cc(N)n(-c3ccccc3)n2)cc1	13	7	1	7	-2	nt
Cc1ccc(S(=O)(=O)n2nc(OC(=O)c3ccco3)cc2N)cc1	34	1	42*	6	nt	27
CC(C)(C)c1ccc(COn2c(=O)c(-c3ccco3)[n+]([O-])c3ccccc32)cc1	49	-8	50*	26	-28	22
Cn1nc(-c2ccc(Cl)cc2)c2cc(C(=O)NCCN3CCOCC3)sc21	42	7	46*	27	-14	27
CC(C)(C)n1nnnc1C(c1ccccc1F)N(Cc1ccco1)CC1CCCO1 (centres undefined)	48	48	41*	19	10	22
CCCCn1c(=N)c(S(=O)(=O)c2ccc(Br)cc2)cc2c(=O)n3cccc(C)c3nc21	27	3	44*	3	15	-14
Cc1ccc(C)c(N2CCN(C(=O)CN3C(=S)NC(C)(C)CC3C)CC2)c1 (centres undefined)	12	-2	32	13	14	nt
CC(C)CCC(CCNCc1ccccn1)c1ccc(Cl)cc1 (centres undefined)	14	-38	11	18	-19	nt
CN1CC(=O)N/C1=N\C(=O)Nc1ccc(O)cc1	4	11	5	0	-9	nt
COc1ccc(NC(=O)CN(C)C(=O)CSc2ccc(Br)cc2)cc1	17	0	-4	-8	-27	nt
C=C(C)CSc1nncn1/N=C/c1ccc(OC)cc1	28	3	43*	19	14	32*
O=C(COC(=O)CNS(=O)(=O)c1ccccc1)Nc1ncc(Cl)cc1Cl	3	-20	1	-6	-14	nt
Cc1ccc(C(O)P(=O)(OCCC(C)C)c2ccc(N(C)C)cc2)cc1 (centres undefined)	34	-7	41*	18	-34	19

Screening results as filed in PubChem.
